Compound activity: PubChem BioAssay, The Scripps Research Institute Molecular Screening Center
Only some compounds are listed: those with a hit (about 3.5% of all), similar ones and a draw of the others.
GPR151 ag – activators of human GPR151, primary screen, cell-based, PathHunter beta-arrestin, luminescence; G-protein coupled receptor 151 (Homo sapiens), Q8TDV0; PathHunter beta-arrestin GPR151 cells; activation, % at 11.2 µM; 1% of 650,000 active; AID 1508602, 2020; in the data active = activation above about 4.9%;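 also: 0% = median of compound wells and 100% = cells with positive control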
TEAD-YAP block – TEAD-YAP interaction inhibition, primary screen, TEAD-YAP interaction inhibitor project, luminescence, HEK-TIYL cells. TEAD-Gal4/YAP UAS-luciferase luminescence. inhibition, % at 9.12 µM. 1.4% of 640,000 active. AID 1259422, 2018; in the data active = inhibition above about 32%;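 also: 0% = median of test compound wells and 100% = reference inhibitor wells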
FBW7 activator – FBW7 E3 ligase activators, primary screen, biochemical, AlphaScreen, human | AlphaScreen FBW7–phospho-cyclin E peptide binding, activator screen | normalized activity (activation), % at 26.1 µM | 0.13% of 650,000 active | AID 1259310, 2017; in the data active = normalized activity above about 1.9%;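 also: purified mutant Fbw7 with reduced substrate affinity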
Target sequence (Q969H0 whole entry, looked up): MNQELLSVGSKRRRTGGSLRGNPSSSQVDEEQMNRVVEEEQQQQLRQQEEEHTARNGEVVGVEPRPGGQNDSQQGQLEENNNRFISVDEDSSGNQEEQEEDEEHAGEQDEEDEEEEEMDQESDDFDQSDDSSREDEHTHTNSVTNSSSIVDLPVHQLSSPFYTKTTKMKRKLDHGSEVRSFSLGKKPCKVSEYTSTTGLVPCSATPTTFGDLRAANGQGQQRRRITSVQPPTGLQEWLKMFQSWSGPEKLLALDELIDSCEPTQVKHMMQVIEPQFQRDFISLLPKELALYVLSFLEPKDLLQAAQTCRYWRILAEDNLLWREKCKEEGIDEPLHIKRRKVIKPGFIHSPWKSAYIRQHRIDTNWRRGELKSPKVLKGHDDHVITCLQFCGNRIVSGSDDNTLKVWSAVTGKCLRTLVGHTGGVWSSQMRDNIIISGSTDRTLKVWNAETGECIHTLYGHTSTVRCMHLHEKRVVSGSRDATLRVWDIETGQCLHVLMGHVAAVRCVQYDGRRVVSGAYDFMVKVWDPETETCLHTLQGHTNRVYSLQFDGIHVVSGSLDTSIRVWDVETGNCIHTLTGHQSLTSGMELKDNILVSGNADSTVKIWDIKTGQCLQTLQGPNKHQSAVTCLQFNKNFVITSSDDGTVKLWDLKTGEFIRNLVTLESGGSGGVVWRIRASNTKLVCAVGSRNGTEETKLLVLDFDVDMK
MITF primary – MITF inhibitors, primary screen, biochemical, AlphaScreen, human | Microphthalmia-associated transcription factor (Homo sapiens), O75030 | AlphaScreen MITF homodimerization, bead proximity signal | inhibition, % at 2.6 µM | 0.91% of 650,000 active; in the data active = inhibition above about 50%;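 also: 0% = vehicle wells with protein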
MITF confirm – MITF inhibitors, retest of hits, confirmation, biochemical, AlphaScreen, triplicate | shares compounds with MITF primary | AlphaScreen MITF homodimerization, biotin/His-MITF beads | inhibition, % at 2.6 µM | 16% of 4,700 active | AID 1259372, 2018;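 active = inhibition above a cutoff derived from the DMSO control wells, cut at about 28% in these data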;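 also: 0% = MITF dimer wells with DMSO only; inhibitors lower the bead chemiluminescence by keeping MITF from dimerizing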
AS interf DR – AlphaScreen optical interference compounds, dose response, counter-screen, biochemical, HTS. 6% of 480 active. AlphaScreen optical interference counterscreen, cell-free. IC50, µM. shares compounds with MITF primary; call rule not given here
AS interf ctr – AlphaScreen optical interference compounds, counter-screen for MITF inhibitor project, biochemical, triplicate | shares compounds with MITF primary | LysRS AlphaScreen counterscreen, signal interference | inhibition, % at 2.6 µM | 7.6% of 4,700 active | AID 1259376, 2018;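 active = inhibition above a cutoff derived from the DMSO control wells, cut at about 30% in these data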
Starred values were filed as active, the others as inactive; . = not tested or not shown.

SMILES	GPR151 ag	TEAD-YAP block	FBW7 activator	MITF primary	MITF confirm	AS interf ctr	others
OC1CCCN(Cc2ccc(Cl)c(Cl)c2)C1 (stereo not drawn)	-0.3	-5.8	-0.2	-11.9	.	.
O=C(NCC1CCCO1)c1ccc2c(=O)n(Cc3cccc(Br)c3)c(=S)[nH]c2c1 (stereo not drawn)	0.9	-2.1	0.3	57.9*	1.4	-0.9
O=C(N/N=C/c1ccc(C(F)(F)F)cc1)c1ccc(O)cc1O	-1.6	-13.9	-0.1	68.9*	6.6	25.0
O=C(Cn1c2c(c(-c3ccccc3Cl)cc1=O)CCC2)NC1CC1	-0.5	6.7	-0.2	-14.1	.	.
Cc1ccc2nc3c(cc(C(=O)NC4CCCC4)c(=N)n3C3CCCC3)c(=O)n2c1	0.4	6.3	0.1	5.5	.	.
CN1CCN(CC(=O)Nc2ccc(C(F)(F)F)cc2)CC1	-0.2	-2.8	0.1	66.5*	7.8	15.0
COc1ccc(CN2CCN(Cc3cccc(F)c3)CC2)c(OC)c1	-1.7	-2.4	0.6	85.2*	3.8	13.9
CCN(CC)C(=O)C1CCCN(Cc2ccc(C(F)(F)F)cc2)C1 (stereo not drawn)	0.3	14.5	0.0	53.3*	-2.4	-1.6
Cc1nccn1-c1ccc(NC(=O)C2CCCN(Cc3cc4ccccc4o3)C2)cc1 (stereo not drawn)	3.9	20.5	0.1	9.5	.	.
Fc1ccccc1OCCCN1CCN(Cc2ccccc2)CC1	-1.2	4.6	0.7	64.1*	6.2	16.1
CCOc1ccc(OCCC(=O)OCC(=O)N(C(C)C)C(C)C)cc1	0.4	13.6	0.4	10.2	.	.
O=C(NCC1CCCO1)C(=O)Nc1nccs1 (stereo not drawn)	1.9	-5.6	0.0	98.8*	-4.4	-1.3
CCc1ccc(NC(=O)C(=O)NCC(C)O)cc1 (stereo not drawn)	-0.5	-35.1	0.1	10.4	.	.
Cc1nc(C)c(C(=O)c2coc3ccc(O)cc23)o1	-0.2	-28.2	0.0	10.6	.	.
CSc1ccc(CN2CCN(S(=O)(=O)c3ccccc3[N+](=O)[O-])CC2)cc1	-2.3	-1.4	0.4	56.7*	10.0	17.3
Cc1ccc(-n2cc(CN3CCN4C(=O)[C@@H](CC(C)C)NC(=O)[C@H]4C3)cn2)cc1	1.4	9.6	0.0	12.6	.	.
O=[N+]([O-])c1ccc(CN2CCC(N3CCN(CCO)CC3)CC2)cc1	-0.8	5.1	-0.2	53.2*	10.6	10.3
COc1ccc(S(=O)(=O)N2CCN(Cc3ccccc3[N+](=O)[O-])CC2)cc1	-0.3	-1.7	-0.1	51.4*	36.0*	8.3
OC(COc1ccccc1F)CN1CCN(c2ccccc2)CC1 (stereo not drawn)	4.2	6.6	-0.1	1.8	.	.
CCCN1C(=O)C(O)(CC(=O)c2ccc(I)cc2)c2ccccc21 (stereo not drawn)	0.6	-3.6	0.0	-0.5	.	.
CCOC(=O)C1CCN(c2nc3cc(Br)ccc3s2)CC1	-6.2	-11.2	0.2	14.7	.	.
CCOc1ccc(-c2cn3nc(COc4ccc(Cl)cc4Cl)n4c3c2CCCC4)cc1	-1.5	-15.7	0.8	58.8*	-9.3	-5.0
C/C(=N\O)c1oc2ccc3c(C)cc(=O)oc3c2c1C	-0.3	6.1	0.1	0.4	.	.
Cc1ccc(CN2CCN(Cc3ccc4nonc4c3)CC2CCO)cc1 (stereo not drawn)	-0.6	-1.1	0.2	11.2	.	.
CCOC(=O)c1c(NC(=O)CN2CCN(CC)CC2)sc2c1CCC2	1.7	-2.4	-0.1	80.1*	7.1	7.0
COc1cc(/C=N/NC(=O)CNc2ccccc2C)cc([N+](=O)[O-])c1O	0.9	6.0	0.0	-0.1	.	.
CC1CCC(N2CCN(Cc3ccccc3[N+](=O)[O-])CC2)CC1 (stereo not drawn)	0.7	-3.1	-0.2	69.3*	1.2	3.9
C/C(CC(=O)NC(C)(C)C)=N\NC(=O)c1cccc(Br)c1	1.1	-27.2	0.3	7.5	.	.
Clc1ccc(N2CCN(Cc3cccnc3)CC2)cc1	-0.5	-3.0	-0.1	51.8*	-2.3	8.0
CC1CN(c2cccc(Cl)c2)c2nc3c(c(=O)n(CC(N)=O)c(=O)n3C)n2C1 (stereo not drawn)	0.7	2.1	0.1	14.4	.	.
